Screening results: PubChem BioAssay, National Center for Advancing Translational Sciences (NCATS)
Sm TGR block: S. mansoni TGR enzyme inhibition. Potency, µM (doses to about 114 µM), actives largely listed as inhibitors. hit rate 3% among 360,000. purified TGR, DTNB reduction, TNB absorbance 405 nm. AID 485364. Q962Y6; active means well fitted inhibition curve with a large enough effect; inconclusive means small, poorly fitted or top-dose-only effect; inactive means no such curve, though single readings can be large or run the other way; further: nearly all actives have a fitted effect of over 60% in size
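First, TGR (20 nM dispensed) and NADPH were mixed with compound. Second, a 15 min room-temperature incubation followed. Third, further NADPH and then DTNB were added to start the reaction. Finally, TNB absorbance was monitored kinetically.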
SARS PLP yeast: SARS-CoV PLP inhibition in yeast | AID 485353 | Potency, µM (highest dose often 32.9 µM), hits mostly activators | hit rate 0.19% among 330,000 | S. cerevisiae expressing SARS-CoV PLpro, growth rescue; calls by dose curve; further: nearly all actives have a fitted effect of over 55% in size
Of the large screens only hits and unclear results are named; the others gave an inactive call. A selection: hits, their analogues and other compounds. The true share with any hit is near 3%.

CCOC(=O)c1c(-c2ccc(C)o2)csc1NC(=O)COC(=O)c1cccs1	Sm TGR block 14.1µM
Cc1ccc(C)c(NC(=O)CCCCCCCCCCC2COCCO2)c1 (centres undefined)	SARS PLP yeast 11µM
O=C(Nc1ccc(F)cc1)[C@H](CSCc1ccccc1)N1Cc2ccccc2C1=O	none (no result: SARS PLP yeast)
O=C(CSc1nc2c([nH]c3ccccc32)c(=O)n1-c1ccc(Cl)cc1)N1CCCCCC1	none (no result: SARS PLP yeast)
O=C(CCSCc1cnn(-c2ccccc2)c1-n1cccc1)NCc1ccc(Cl)cc1	none (no result: SARS PLP yeast)
Cc1nn(-c2ccc(N3CCOCC3)nn2)c(C)c1CCC(=O)NCc1ccc(OC(C)C)cc1	none (no result: SARS PLP yeast)
CCOC(=O)c1c(NC(=O)COC(=O)c2cnc(C)cn2)sc(C(=O)N(C)C)c1C	none
Cc1ccccc1-c1noc(-c2ccccc2OCC(=O)Nc2cccc([N+](=O)[O-])c2)n1	none (no result: SARS PLP yeast)
COc1ccc(CCN2C(=O)c3[nH]nc(-c4ccccc4O)c3C2c2ccccc2)cc1 (centres undefined)	none (no result: SARS PLP yeast)
CCN(CC)C(=O)c1ccc(S(=O)(=O)Cc2ccc(C)cc2)c([N+](=O)[O-])c1	Sm TGR block 7.9µM
NS(=O)(=O)c1ccc(NC(=O)c2ccc(OCC3CCCO3)cc2)cc1 (centres undefined)	none (no result: Sm TGR block)
CCN1C(=O)C2(c3ccccc31)c1c(oc3ccccc3c1=O)C(=O)N2CCOC (centres undefined)	none (no result: SARS PLP yeast)
Cc1cc(C(=O)CSc2nn(-c3ccccc3)c(=S)s2)c(C)n1Cc1ccco1	none
N#Cc1ccsc1NC(=O)CCS(=O)(=O)c1ccccc1	Sm TGR block 2.82µM
Cc1ccnc(SC2CC(=O)N(c3ccc(C(C)C)cc3)C2=O)n1 (centres undefined)	Sm TGR block inconclusive
O=C(NC(=S)NCCc1ccccc1)c1ccccc1F	Sm TGR block 40µM
Cc1ccccc1CCNC(=O)c1ccc2c(c1)nc1n2CCC(C)C1 (centres undefined)	none (no result: SARS PLP yeast)
CC1Cc2cc(S(=O)(=O)CCC(=O)NCc3ccco3)ccc2N1C(=O)C1CC1 (centres undefined)	Sm TGR block 40µM
COc1ccc(C(C)=O)cc1COC(=O)CCCN1C(=O)c2ccccc2C1=O	Sm TGR block 8.91µM
CN(C)C(=O)CCc1ccc2c3c([nH]c2c1)[C@]1(CCC2CCCC2)[C@@H](C(=O)N2CCOCC2)C[C@H](CC(=O)NCCN2CCOCC2)C(=O)N1CC3	none (no result: Sm TGR block)
O=C(NC(=S)Nc1ccc(Br)c(Cl)c1)C1CC1	SARS PLP yeast inconclusive
Cc1ccc(S(=O)(=O)N(CC(=O)Nc2ccc(F)cc2F)Cc2ccc(F)cc2)cc1	none (no result: SARS PLP yeast)
Nc1nc(Sc2ccc([N+](=O)[O-])cc2[N+](=O)[O-])n[nH]1	Sm TGR block 32µM
COc1ccc(/C=N/NC(=O)c2ccccc2O)cc1Cn1cc([N+](=O)[O-])cn1	none
Cc1nn(-c2ccccc2)c2sc(C(=O)Nc3ccc(Cl)cc3Cl)cc12	none (no result: SARS PLP yeast)
COc1ccc(C2C(C(=O)Nc3ccccc3)=C(C)Nc3nc(-c4ccccc4)nn32)cc1OC (centres undefined)	none (no result: SARS PLP yeast)
Cc1cccc(CN2CCc3c([nH]c4ccccc34)C2C(C)(C)C)n1 (centres undefined)	Sm TGR block 16µM
Cn1c(N)c(C(=O)COC(=O)c2cc(-c3ccco3)nc3ccccc23)c(=O)n(C)c1=O	Sm TGR block 8.9µM
COc1ccc(/C=C2\N=C(C)OC2=O)cc1OC(C)=O	Sm TGR block inconclusive
CC(C)OC(=O)CSc1nnc(Cc2ccccc2)n1Cc1ccco1	Sm TGR block 22.4µM
CCOc1ccc(C2C=C(c3ccc(C)cc3)Nc3ncnn32)cc1 (centres undefined)	Sm TGR block inconclusive
COCCn1nnnc1CN1CCC(NC(=O)c2ccc(Br)cc2)CC1	none
O=C(c1ccc(Cl)cc1)N1CCCCC1CCN1CCOCC1 (centres undefined)	none (no result: SARS PLP yeast)
Cc1cc(C(=O)CCl)c(C)n1Cc1ccco1	Sm TGR block 4µM, SARS PLP yeast inconclusive
CCN(CC)CCOC(=O)c1ccc(NC(=O)c2nn(-c3ccc(C)cc3)c(=O)c3c2c2ccccc2n3C)cc1	none (no result: SARS PLP yeast)
COc1ccccc1C(=O)Nc1cccc(OCc2cc(=O)n3ccccc3n2)c1	none (no result: SARS PLP yeast)
CC(=O)Nc1cccc(NC(=O)CSc2cn(CC(=O)N(C(C)C)C(C)C)c3ccccc23)c1	none (no result: SARS PLP yeast)
CCOC(=O)CSC1=Nc2ccccc2C2=NC(CCC(=O)NCc3ccc(OC)cc3)C(=O)N12 (centres undefined)	none (no result: SARS PLP yeast)
CNS(=O)(=O)c1cc(-c2nn3c(C)nnc3c3ccccc23)ccc1C	none (no result: SARS PLP yeast)
Cc1ccc(/C=C/C(=O)Nc2nn[nH]n2)o1	Sm TGR block 20µM
N#Cc1ccsc1NC(=O)COC(=O)CCS(=O)(=O)c1ccccc1	none (no result: Sm TGR block)
CCCc1cc(Nc2c(C)n(C)n(-c3ccccc3)c2=O)n2c(nc3ccccc32)c1C#N	Sm TGR block 14µM
COc1ccc(NC(=O)Cn2c(=O)n(Cc3ccccc3)c(=O)c3sc4ccccc4c32)cc1	none (no result: SARS PLP yeast)
O=C(c1ccccc1)N1CCC2(CC1)OCCO2	none
Cc1ccc(N(CC2CO2)S(=O)(=O)c2ccc([N+](=O)[O-])cc2)cc1 (centres undefined)	Sm TGR block 32µM
Cc1onc(-c2ccccc2)c1C(=O)NC(=S)NNC(=O)c1ccc(O)cc1	none
O=C(Cn1c(SCc2cccc(F)c2)nc2cccnc21)Nc1ccc(F)c(Cl)c1	none (no result: SARS PLP yeast)
Cn1c2cc([N+](=O)[O-])sc2c2cnn(Cc3ccccc3F)c(=O)c21	none
CCN(CC)C(=O)c1ccc(CS(=O)(=O)c2ccc(Br)cc2)cc1	none
CN(C)c1ccc(CNc2nc(-c3ccco3)nn2S(=O)(=O)c2ccc3ccccc3c2)cc1	none (no result: SARS PLP yeast)
COc1ccc(C(=O)CCS(=O)(=O)c2ccc(C)cc2)cc1OC	Sm TGR block 0.45µM
N#Cc1ccccc1NC(=O)COC(=O)/C=C/c1cn(-c2ccccc2)nc1-c1ccc(Cl)cc1	none
C/C=C(/C)C(=O)Nc1cccc(C2=NOC3(C2)C[C@@H](C(N)=O)N(C(=O)c2ccc(OC)cc2)C3)c1 (some centres undefined)	none
O=C(Nc1ccc(C(=O)N2CCN(c3ccccn3)CC2)cc1)c1ccc(Br)o1	Sm TGR block 45µM
O=C(CCN1C(=O)c2ccccc2Sc2ncccc21)Nc1ccc(F)cc1F	none (no result: SARS PLP yeast)
CCOc1ccc(-n2nc(CO)c(C(=O)NCC(c3ccccc3)c3ccccc3)n2)cc1	none (no result: SARS PLP yeast)
COc1cccc2c1C(=O)C=C(C)C2=O	Sm TGR block inconclusive
O=C(Nc1ccc(C(=O)N2CCC(N3CCCC3)CC2)cc1)c1ccc(Br)o1	Sm TGR block 25µM
Cc1cccc(NS(=O)(=O)c2ccc3c(c2)CCN3C(=O)C2CC2)c1C	none (no result: SARS PLP yeast)
COc1ccc(C(C[N+](=O)[O-])c2c(-c3ccccc3)cc3ccccn23)c(OC)c1 (centres undefined)	Sm TGR block 56µM
Cn1c(CSc2nc3ccccc3n2C)nc2ccccc21	none
COc1ccc(-c2[nH]c(-c3ccccc3)nc2SCC(=O)Nc2ccc3c(c2)OCCO3)cc1	none (no result: SARS PLP yeast)
Cc1ccc(-n2nnnc2SCC(=O)N2CC(=O)Nc3ccccc32)cc1	Sm TGR block 44.7µM
CCN(CC)Cc1cc(C(C)=O)ccc1OCC(C)C	Sm TGR block 18µM
COC(CN(C(=O)CCl)C(C(=O)NC1CCCCC1)c1ccc(Cl)cc1)OC (centres undefined)	Sm TGR block 22µM
